An excerpt weighted towards active compounds, which were near 9.8% of everything screened.
ALDH1A1 inh: qHTS Assay for Inhibitors of Aldehyde Dehydrogenase 1 (ALDH1A1); Potency, µM (doses to about 75.3 µM), for the others: top-dose activity, negative = inhibition, most hits filed as inhibitors; 7.3% of 220,000 active; Purified ALDH1A1, NADH fluorescence, propionaldehyde substrate; Aldehyde dehydrogenase 1A1 (Homo sapiens), P00352;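 further: potency means the concentration at half of the fitted maximal effect; plate controls were no enzyme wells and a reference inhibitor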
Target sequence (P00352 whole entry, looked up): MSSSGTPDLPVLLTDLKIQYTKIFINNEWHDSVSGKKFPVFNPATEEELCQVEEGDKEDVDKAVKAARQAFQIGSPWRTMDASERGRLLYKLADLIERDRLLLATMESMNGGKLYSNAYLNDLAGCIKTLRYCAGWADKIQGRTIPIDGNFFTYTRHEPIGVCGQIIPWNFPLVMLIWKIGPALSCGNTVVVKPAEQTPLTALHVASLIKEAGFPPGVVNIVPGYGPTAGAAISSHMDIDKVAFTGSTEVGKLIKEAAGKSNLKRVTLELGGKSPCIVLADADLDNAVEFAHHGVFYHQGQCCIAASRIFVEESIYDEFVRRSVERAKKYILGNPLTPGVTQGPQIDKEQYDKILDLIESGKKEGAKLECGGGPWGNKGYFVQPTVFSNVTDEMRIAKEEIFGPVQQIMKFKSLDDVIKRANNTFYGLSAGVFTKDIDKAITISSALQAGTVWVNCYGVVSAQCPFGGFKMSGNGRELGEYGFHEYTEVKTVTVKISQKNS
CBFb RUNX1 block: qHTS Assay for Compounds Blocking the Interaction Between CBF-beta and RUNX1 for the Treatment of Acute Myeloid Leukemia; Potency, µM (top dose mostly 59.8 µM), for inactives: top-dose activity, negative = inhibition, actives largely listed as inhibitors; AlphaScreen CBFb-His/RUNX1-biotin binding, biochemical; 230,000 tested, under 10 active; Runt-related transcription factor 1 (Homo sapiens) + Core-binding factor subunit beta …; active means well fitted curve in the direction sought with a large enough effect; inconclusive means small, poorly fitted or top-dose-only effect, or another doubt; inactive means no such curve, though single readings can be large; an effect the other way counts as inactive or inconclusive; further: % of control where 0% means no effect
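Compounds were screened at multiple concentrations against a preformed CBF-beta(His)/RUNX1(biotin) complex (30 nM of each) for 15 min at room temperature, followed by 90 min with nickel and streptavidin beads and AlphaScreen reading.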
HPGD block: qHTS Assay for Inhibitors of HPGD (15-Hydroxyprostaglandin Dehydrogenase); Potency, µM, without a hit: at the top dose activity change, negative = inhibition, usual class: inhibitors; purified HPGD, NADH fluorescence kinetic, PGE2 substrate; AID 894, 2007; 4.3% of 150,000 active; further: potency means the concentration at half of the fitted maximal effect; on the % scale 0 is the no-effect control and ±100 the full control effect
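20 nM HPGD preincubated 15 min at room temperature with compound in 50 mM Tris-HCl pH 8, 0.01% Tween 20. Started with 1 mM NAD+ and 30 uM prostaglandin E2; NADH fluorescence (360/450 nm) read 5 times over 30-s intervals, last minus first.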
HttQ103 aggreg: qHTS Multiplex Assay to Identify Dual Action Probes in a Cell Model of Huntington: Aggregate Formation (GFP); PC12 HttQ103-GFP aggregates, Acumen cytometry, 40 h; Potency, µM (highest dose often 46.1 µM), for the others: at the top dose activity change, negative = inhibition, hits mostly inhibitors; 1.1% of 220,000 active; active means well fitted curve in the direction sought with a large enough effect; inconclusive means small, poorly fitted or top-dose-only effect, or another doubt; inactive means no such curve, though single readings can be large; an effect the other way counts as inactive or inconclusive; further: potency means the concentration at half of the fitted maximal effect; on the % scale 0 is the no-effect control and ±100 the full control effect; nearly all actives have a fitted effect of over 60% in size
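Aggregate formation scored by laser-scanning cytometer (488 excitation, 500–530 emission) in lysed PC12 cells expressing Q103-GFP after 100 nM tebufenozide induction; library tested in dose series, with ATPLite reagent added in the multiplex.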
JMJD2E inh: qHTS Assay for Inhibitors of Human Jumonji Domain Containing 2E (JMJD2E). Potency, µM (series often up to 57.1 µM), for inactives: top-dose activity change, negative = inhibition, usual class: inhibitors. AID 2147, 2009. JMJD2E catalytic domain, FDH-coupled NADH fluorescence (FDH is formaldehyde dehydrogenase). 1.6% of 230,000 active. Lysine-specific demethylase 4E (Homo sapiens), B2RXH2;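 further: potency means the concentration at half of the fitted maximal effect; 0% = wells with enzyme and -100% = buffer wells without enzyme; nearly all actives have a fitted effect of over 50% in size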
HTT cytoprotect: qHTS Multiplex Assay to Identify Dual Action Probes in a Cell Model of Huntington: Cytoprotection (ATP); 0.14% of 230,000 active; PC12 HTT-Q103 induced, cytoprotection, ATP luminescence, 40 h; Potency, µM (series often up to 56.4 µM), for inactives: cytoprotection (ATP increase), actives largely listed as activators; AID 1471, 2008; active means well fitted curve in the direction sought with a large enough effect; inconclusive means small, poorly fitted or top-dose-only effect, or another doubt; inactive means no such curve, though single readings can be large; an effect the other way counts as inactive or inconclusive; further: potency means the concentration at half of the fitted maximal effect; % of control where 0% means no effect; nearly all actives have a fitted effect of over 45% in size
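Cells were plated at 1500 per well in phenol red-free DMEM with 5% equine and 5% calf serum. Tebufenozide (100 nM final) and compounds were added, then ATPlite reagent, and luminescence was read.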
* = called active by the depositor; ? = inconclusive; . = no result shown; [ ] = remark or other dose. Unless noted, the call rests on the fitted dose curve; in most records, active means well fitted inhibition curve with a large enough effect (not every such curve was filed as active); inconclusive means small, poorly fitted or top-dose-only effect, or another doubt; inactive means no such curve, though single readings can be large or run the other way.

SMILES	ALDH1A1 inh	CBFb RUNX1 block	HPGD block	HttQ103 aggreg	JMJD2E inh	HTT cytoprotect
CCOC(=O)c1sc2ncn(/N=C/c3ccc(O)cc3)c(=O)c2c1C	20µM*	5%	.	7%	1%	-7%
Cn1cccc1C(=O)N1CCC2(CCCN(C(=O)Nc3cccc(F)c3)C2)CC1	-12%	.	-5%	.	.	?
O=C(O)CCN1CCOCC1	9%	2%	-6%	7%	-7%	-9%
O=C(NCCCc1ccccc1)c1ccccc1O	?	2%	?	10µM*	-7%	-12%[10 µM]
Cc1ccc(C(=O)c2cc([N+](=O)[O-])ccc2N2CCN(C)CC2)cc1	?	-6%	-3%	8%	0%	-71%
CCN(CC(=O)NC(C)C)C(=O)[C@@H](NC(=O)c1ccco1)C(C)C	2%	3%	.	16%	9%	-12%[10 µM]
Cc1noc(NS(=O)(=O)c2ccc(NC(=O)CSc3ncccn3)cc2)c1C	20µM*	3%	-6%	0%	9%	12%[10 µM]
O=C(c1ccccc1)c1nc2ccccc2n(CCCn2c(=O)c(C(=O)c3ccccc3)nc3ccccc32)c1=O	11µM*	-17%	-2%	?	-3%	-12%
Cc1oc(-c2ccccc2Cl)nc1CSCC(=O)N1CCCC1	?	9%	-16%	-10%	-3%	13%[10 µM]
COc1ccc(C)cc1NC(=O)CNc1ccccc1CN(C)C1CCCCC1	20µM*	6%	.	12%	7%	1%[10 µM]
Cn1c(SCC(=O)Nc2ccc3c(c2)OCCO3)nnc1-c1ccccn1	-3%	-5%	-14%	-18%	3%	-2%
COc1ccc(C(=O)N2CCC[C@@]3(CCN(Cc4ccncc4)C3)C2)cc1	28µM*	.	35µM*	.	.	?
COc1ccc(NC(=O)CSc2ccc(F)cc2)cc1S(=O)(=O)N1CCCCC1	15µM*	-5%	-2%	3%	-6%	11%[10 µM]
COCCCNc1ncnc2c1cnn2-c1ccc(C)cc1C	-6%	3%	7.9µM*	-18%	-10%	-22%[0.074 µM]
O=C(NN=C1C2CC3CC(C2)CC1C3)c1cccs1	20µM*	0%	-8%	-7%	66%	1%
COc1ccc(S(=O)(=O)N(Cc2cc3cc(C)ccc3[nH]c2=O)CC2CCCO2)cc1 (stereo not given)	8.9µM*	-5%	50%	27%	?	-22%
Cc1cc(C)c(N(Cc2ccccc2)S(=O)(=O)c2ccc(OCCNC(=O)c3cc4ccccc4o3)cc2)c(C(=O)NO)c1	.	-18%	.	.	.	.
CCN(CC)c1ccc(/C=N/N2CCN(Cc3ccc(C)cc3)CC2)c(O)c1	?	-3%	-10%	0.63µM*	-6%	-14%
O=C(/C=C/c1ccccc1Cl)N(Cc1cccs1)C1CCS(=O)(=O)C1 (stereo not given)	.	2%	.	14%[9.22 µM]	8%	32%[10 µM]
COCCNC(=O)C(c1ccccc1F)N(C(=O)C(=O)NC1CCCC1)C1CCCCC1 (stereo not given)	15%	4%	.	-5%[9.22 µM]	-21%	0%[10 µM]
Cc1ccc(C(=O)NNC(=O)c2ccc(C)cc2)cc1	18%	3%	.	10%	3%	-35%
COc1ccccc1N1CCN(C(=O)CSc2ccccc2)CC1	?	?	-13%	6%[1.84 µM]	-5%	-4%
CCOc1ccc(C(=O)Nc2cccc(NC(=O)c3cccs3)c2)cc1[N+](=O)[O-]	?	-18%	-27%	?	-3%	10%[10 µM]
CCC/C=C(\CCC)C(NC(=O)C(C)(C)C)c1ccc(C(=O)OC)cc1 (stereo not given)	-6%	?	-19%	.	-29%	-2%
Cc1ccc(SCc2[nH]nc3c2C2(C(=O)Nc4ccc([N+](=O)[O-])cc42)C(C#N)=C(N)O3)cc1 (stereo not given)	13µM*	-12%	-22%	?	-2%	-17%
SMILES	ALDH1A1 inh	CBFb RUNX1 block	HPGD block	HttQ103 aggreg	JMJD2E inh	HTT cytoprotect
CN(C(N)=S)c1ccccc1	9%	2%	-1%	7%	3%	-9%
O=C(CSc1nc2ccc(Cl)cc2[nH]1)N1CCN(C(=O)c2ccco2)CC1	22µM*	0%	-2%	9%	3%	5%[10 µM]
CCC(=O)Nc1cccc(NC(=O)CSc2nnnn2Cc2ccccc2)c1	20µM*	4%	-13%	5%	-4%	-14%
Oc1ccccc1-c1nc(NCc2cccnc2)c2ccccc2n1	.	3%	.	-8%[9.22 µM]	5%	-13%[10 µM]
c1cc2[nH]snc2c2nc(C3CC3)nc12	-9%	15%	-25%	11µM*	20µM*	10%
CC(C)c1ccc(C(=O)N2CCN(c3cnn(C)c(=O)c3Cl)CC2)cc1	?	6%	.	19%[9.22 µM]	8%	12%[10 µM]
CCOC(=O)/C(C)=C1\NC(C)(C)Cc2ccccc21	?	-5%	20µM*	?	-1%	.
Cc1c(C(=O)Nc2ccccc2)csc1-c1ccccc1	-2%	-2%	?	12%	-5%	.
N#CCCn1c(O)c(N=NC(=O)CNC(=O)c2cccs2)c2ccccc21	?	-6%	.	-9%[9.22 µM]	8%	-14%[10 µM]
COc1ccc(Sc2ccccc2CN(C)C)cc1OC	-7%	7%	-4%	0%	3%	-1%
CCN1/C(=C2/SC(=S)NC2=O)Sc2ccccc21	?	-5%	.	5%	-1%	.
CCOC(=O)OCC1OC(C#Cc2ccc(F)cc2F)C=CC1OC(=O)OCC (stereo not given)	-5%[13.5 µM]	6%[13.1 µM]	.	.	.	-5%[10 µM]
COc1ccccc1-c1noc(CSc2nc(N)cc(=O)[nH]2)n1	-2%	1%	.	-9%[9.22 µM]	-5%	-7%[10 µM]
O=C(O)CCCCCN1C(=O)/C(=C\c2ccncc2)SC1=S	-3%	6%	-22%	-32%	?	13%[10 µM]
CC(C)CC(=O)NC(=S)NNC(=O)c1ccc([N+](=O)[O-])cc1	-4%	8%	32µM*	-2%	8%	-10%[10 µM]
S=C(NNc1ccc2ccccc2c1)NC1CCCCC1	-7%	-22%	-7%	15%	11µM*	4%[1.9 µM]

Bioassay records deposited in PubChem BioAssay by National Center for Advancing Translational Sciences (NCATS).
